Consider seven sequences from PMC7862700, “An all-to-all approach to the identification of sequence-specific readers for epigenetic DNA modifications on cytosine”.

What all share (assay): DAPPL (digital affinity profiling via proximity ligation, sequencing); 10 mM Tris-HCl pH 7.5, 50 mM NaCl, 1 mM DTT, 4% glycerol, room temperature, 30 min; GST-TFs on glutathione beads, 16-mer random dsDNA library, 0.1% formaldehyde crosslink after washing; high values mean tight binding
Common to all, as to settings: protein: recombinant; tags: N-terminal GST; dsDNA, one strand shown

For one experiment, the target named is T1, FLI1 (Homo sapiens, UniProt Q01543 1-452).
T1 sequence: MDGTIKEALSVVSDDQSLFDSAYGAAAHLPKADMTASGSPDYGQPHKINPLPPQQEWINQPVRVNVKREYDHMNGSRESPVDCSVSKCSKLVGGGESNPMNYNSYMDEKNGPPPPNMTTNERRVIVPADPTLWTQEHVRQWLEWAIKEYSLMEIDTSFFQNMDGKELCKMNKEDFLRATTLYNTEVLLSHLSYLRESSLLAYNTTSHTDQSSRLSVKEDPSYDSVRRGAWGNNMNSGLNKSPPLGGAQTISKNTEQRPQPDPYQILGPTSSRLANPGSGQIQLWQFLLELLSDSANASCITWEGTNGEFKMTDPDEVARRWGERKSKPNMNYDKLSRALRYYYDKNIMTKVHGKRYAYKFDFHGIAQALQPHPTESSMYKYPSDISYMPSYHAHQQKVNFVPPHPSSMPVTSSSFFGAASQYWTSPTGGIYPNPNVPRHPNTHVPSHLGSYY
The gist of the method:
(§1)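 Yeast served to express human transcription factors as GST fusions, which were then captured on glutathione beads and labelled with DNA barcodes. Pooled with a tag-only sample, they were incubated with 200 nmole of a 16-mer random double-stranded DNA library for 30 min at room temperature in Tris/NaCl/DTT/glycerol buffer, washed, crosslinked with 0.1% formaldehyde, ligated by proximity, amplified by PCR and sequenced. Dividing each hexamer's read frequency for a factor by its frequency for the tag-only sample gives the binding signal.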

The target of another experiment is T2, ELK1 (Homo sapiens, UniProt P19419 1-428).
T2 sequence: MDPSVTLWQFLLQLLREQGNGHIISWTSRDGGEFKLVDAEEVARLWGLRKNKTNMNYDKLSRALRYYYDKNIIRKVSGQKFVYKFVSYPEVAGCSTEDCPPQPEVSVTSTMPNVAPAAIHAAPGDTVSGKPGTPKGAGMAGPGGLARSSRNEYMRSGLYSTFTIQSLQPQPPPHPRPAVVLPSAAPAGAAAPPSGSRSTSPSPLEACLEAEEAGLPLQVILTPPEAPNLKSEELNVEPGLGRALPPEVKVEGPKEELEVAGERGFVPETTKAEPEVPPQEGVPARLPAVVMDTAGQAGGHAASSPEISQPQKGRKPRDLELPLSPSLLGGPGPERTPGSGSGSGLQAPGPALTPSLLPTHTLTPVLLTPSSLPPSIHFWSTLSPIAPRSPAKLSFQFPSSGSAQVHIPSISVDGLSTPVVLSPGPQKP
The method, boiled down: as §1

For another experiment, the target named is T3, GABPA (Homo sapiens, UniProt Q06546 1-454).
T3 sequence: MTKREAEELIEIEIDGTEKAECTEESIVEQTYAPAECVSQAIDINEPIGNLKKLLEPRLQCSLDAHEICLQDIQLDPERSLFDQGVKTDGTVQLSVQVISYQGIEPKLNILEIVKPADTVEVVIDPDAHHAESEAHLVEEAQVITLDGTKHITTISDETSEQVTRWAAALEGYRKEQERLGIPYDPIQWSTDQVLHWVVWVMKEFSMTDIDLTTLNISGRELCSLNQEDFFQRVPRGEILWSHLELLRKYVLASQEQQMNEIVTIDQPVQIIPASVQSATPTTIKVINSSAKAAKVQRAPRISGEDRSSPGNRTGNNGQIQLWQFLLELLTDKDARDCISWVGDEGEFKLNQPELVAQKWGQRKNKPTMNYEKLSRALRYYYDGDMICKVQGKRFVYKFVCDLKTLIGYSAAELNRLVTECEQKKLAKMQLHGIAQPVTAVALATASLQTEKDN
The method, boiled down:
as §1

Another experiment has as its target T4, ERG (Homo sapiens, UniProt P11308 1-479).
T4 sequence: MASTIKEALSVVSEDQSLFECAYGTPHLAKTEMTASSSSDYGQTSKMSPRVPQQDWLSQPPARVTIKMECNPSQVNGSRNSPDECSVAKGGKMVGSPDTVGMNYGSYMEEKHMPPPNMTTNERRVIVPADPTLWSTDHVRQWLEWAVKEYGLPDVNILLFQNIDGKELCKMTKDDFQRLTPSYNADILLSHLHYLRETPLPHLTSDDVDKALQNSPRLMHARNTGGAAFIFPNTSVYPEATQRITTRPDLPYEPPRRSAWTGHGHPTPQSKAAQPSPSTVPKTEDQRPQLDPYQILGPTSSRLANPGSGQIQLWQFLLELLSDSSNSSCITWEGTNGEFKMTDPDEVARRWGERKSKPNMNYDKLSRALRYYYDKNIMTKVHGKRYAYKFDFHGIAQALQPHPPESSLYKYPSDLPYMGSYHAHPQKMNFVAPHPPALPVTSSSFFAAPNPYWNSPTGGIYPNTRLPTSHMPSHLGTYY
The gist of the method:
as §1

The target of a further experiment is ELF1 (Homo sapiens, UniProt P32519 1-619). The method, boiled down:
as §1

For a further experiment, the target named is T5, EHF (Homo sapiens, UniProt Q9NZC4 1-300).
T5 sequence: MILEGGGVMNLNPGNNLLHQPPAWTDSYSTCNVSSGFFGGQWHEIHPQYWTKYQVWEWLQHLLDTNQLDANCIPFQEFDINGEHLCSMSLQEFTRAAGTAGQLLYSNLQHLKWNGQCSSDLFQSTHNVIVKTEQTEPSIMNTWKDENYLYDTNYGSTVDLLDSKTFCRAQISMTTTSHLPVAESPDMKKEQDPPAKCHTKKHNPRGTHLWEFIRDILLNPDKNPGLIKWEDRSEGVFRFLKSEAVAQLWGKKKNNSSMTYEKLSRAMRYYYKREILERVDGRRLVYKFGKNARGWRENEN
The gist of the method:
as §1

In a further experiment the target is SPI1 (Homo sapiens, UniProt P17947 1-270). The gist of the method:
as §1

The next experiment addresses SPIB (Homo sapiens, UniProt Q01892 1-262). The gist of the method:
as §1

A further experiment addresses T6, ELK3 (Homo sapiens, UniProt P41970 1-407).
T6 sequence: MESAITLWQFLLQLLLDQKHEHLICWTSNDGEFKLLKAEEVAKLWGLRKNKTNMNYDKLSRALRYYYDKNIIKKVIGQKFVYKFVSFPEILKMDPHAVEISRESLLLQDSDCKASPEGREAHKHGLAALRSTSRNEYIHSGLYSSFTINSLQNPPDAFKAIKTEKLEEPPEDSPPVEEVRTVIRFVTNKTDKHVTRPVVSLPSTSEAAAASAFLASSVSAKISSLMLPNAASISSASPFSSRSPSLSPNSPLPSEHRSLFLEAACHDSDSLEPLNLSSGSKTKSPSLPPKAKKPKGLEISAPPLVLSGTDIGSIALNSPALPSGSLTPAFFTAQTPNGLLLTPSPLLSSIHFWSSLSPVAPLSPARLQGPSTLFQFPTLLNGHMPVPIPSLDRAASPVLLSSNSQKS
The method, boiled down: as §1

Chain of SPIB (Q01892 whole entry): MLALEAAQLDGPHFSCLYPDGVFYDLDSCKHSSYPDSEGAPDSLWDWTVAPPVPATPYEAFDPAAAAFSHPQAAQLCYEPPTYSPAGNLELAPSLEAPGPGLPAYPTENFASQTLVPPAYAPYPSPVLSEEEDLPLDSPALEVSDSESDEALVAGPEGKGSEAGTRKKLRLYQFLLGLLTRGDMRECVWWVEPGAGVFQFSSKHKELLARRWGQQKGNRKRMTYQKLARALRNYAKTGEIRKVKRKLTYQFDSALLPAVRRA
Chain of ELF1 (P32519 whole entry): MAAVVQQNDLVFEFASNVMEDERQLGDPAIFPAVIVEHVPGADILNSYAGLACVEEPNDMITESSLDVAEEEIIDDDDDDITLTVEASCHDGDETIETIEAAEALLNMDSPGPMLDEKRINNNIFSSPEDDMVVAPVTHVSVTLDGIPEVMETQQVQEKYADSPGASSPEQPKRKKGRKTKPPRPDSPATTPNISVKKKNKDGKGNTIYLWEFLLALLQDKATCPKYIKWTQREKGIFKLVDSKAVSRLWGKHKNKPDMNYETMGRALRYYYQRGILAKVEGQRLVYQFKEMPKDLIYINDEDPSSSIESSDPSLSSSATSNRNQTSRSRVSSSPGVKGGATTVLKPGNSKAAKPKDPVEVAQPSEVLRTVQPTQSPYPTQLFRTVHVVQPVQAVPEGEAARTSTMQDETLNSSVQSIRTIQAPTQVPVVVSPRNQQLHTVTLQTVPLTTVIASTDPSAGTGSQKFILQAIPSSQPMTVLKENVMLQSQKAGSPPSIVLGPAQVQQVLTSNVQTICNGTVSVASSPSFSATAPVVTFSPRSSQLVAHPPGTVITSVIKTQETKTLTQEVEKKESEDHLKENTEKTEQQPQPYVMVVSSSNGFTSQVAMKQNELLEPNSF

On to TCTTCC, for which the binding signal in the experiment with FLI1 is 2.61 fold enrichment (6-mer frequency, TF over GST control); with ELK1, 2.52 fold enrichment (6-mer frequency, TF over GST control); in the experiment with GABPA, 2.39 fold enrichment (6-mer frequency, TF over GST control); with ERG, 2.86 fold enrichment (6-mer frequency, TF over GST control); with ELF1, 2.65 fold enrichment (6-mer frequency, TF over GST control); in the experiment with EHF, 2.76 fold enrichment (6-mer frequency, TF over GST control). Also, the binding signal was 2.46 fold enrichment (6-mer frequency, TF over GST control) in the experiment with SPI1; 2.75 fold enrichment (6-mer frequency, TF over GST control) with SPIB; 2.79 fold enrichment (6-mer frequency, TF over GST control) with ELK3.
Take TCCTTG: the binding signal with FLI1 is 1.25 fold enrichment (6-mer frequency, TF over GST control); with ELK1 it was 1.31 fold enrichment (6-mer frequency, TF over GST control); with GABPA, 1.25 fold enrichment (6-mer frequency, TF over GST control); with ERG, 1.35 fold enrichment (6-mer frequency, TF over GST control); with ELF1, 1.25 fold enrichment (6-mer frequency, TF over GST control); with EHF, 1.32 fold enrichment (6-mer frequency, TF over GST control). In addition, the binding signal in the experiment with SPI1 is 1.31 fold enrichment (6-mer frequency, TF over GST control); with SPIB it was 1.41 fold enrichment (6-mer frequency, TF over GST control); with ELK3, 1.29 fold enrichment (6-mer frequency, TF over GST control).
In the case of ATCTCC, the binding signal in the experiment with FLI1 was 1.61 fold enrichment (6-mer frequency, TF over GST control); with ELK1, 1.5 fold enrichment (6-mer frequency, TF over GST control); with GABPA, 1.56 fold enrichment (6-mer frequency, TF over GST control); with ERG, 1.51 fold enrichment (6-mer frequency, TF over GST control); in the experiment with ELF1, 1.47 fold enrichment (6-mer frequency, TF over GST control); in the experiment with EHF it was 1.6 fold enrichment (6-mer frequency, TF over GST control). Further, the binding signal in the experiment with SPI1 is 1.37 fold enrichment (6-mer frequency, TF over GST control); with SPIB, 1.49 fold enrichment (6-mer frequency, TF over GST control); with ELK3 it was 1.42 fold enrichment (6-mer frequency, TF over GST control).
In the case of ATCCTC, the binding signal with FLI1 is 1.48 fold enrichment (6-mer frequency, TF over GST control); with ELK1, 1.47 fold enrichment (6-mer frequency, TF over GST control); in the experiment with GABPA, 1.55 fold enrichment (6-mer frequency, TF over GST control); in the experiment with ERG it was 1.52 fold enrichment (6-mer frequency, TF over GST control); in the experiment with ELF1, 1.48 fold enrichment (6-mer frequency, TF over GST control); in the experiment with EHF, 1.39 fold enrichment (6-mer frequency, TF over GST control). Moreover, the binding signal in the experiment with SPI1 is 1.51 fold enrichment (6-mer frequency, TF over GST control); in the experiment with SPIB it was 1.41 fold enrichment (6-mer frequency, TF over GST control); in the experiment with ELK3 it was 1.36 fold enrichment (6-mer frequency, TF over GST control).
Regarding TATCAT, the binding signal with FLI1 was 1.25 fold enrichment (6-mer frequency, TF over GST control); with ELK1, 1.18 fold enrichment (6-mer frequency, TF over GST control); with GABPA, 1.3 fold enrichment (6-mer frequency, TF over GST control); with ERG it was 1.13 fold enrichment (6-mer frequency, TF over GST control); with ELF1 it was 1.15 fold enrichment (6-mer frequency, TF over GST control); with EHF, 1.21 fold enrichment (6-mer frequency, TF over GST control). The binding signal with SPI1 was 1.13 fold enrichment (6-mer frequency, TF over GST control); with SPIB, 1.11 fold enrichment (6-mer frequency, TF over GST control); with ELK3, 1.17 fold enrichment (6-mer frequency, TF over GST control).
Regarding ATAACA, the binding signal in the experiment with FLI1 is 1.2 fold enrichment (6-mer frequency, TF over GST control); with ELK1 it was 1.29 fold enrichment (6-mer frequency, TF over GST control); in the experiment with GABPA, 1.22 fold enrichment (6-mer frequency, TF over GST control); with ERG, 1.25 fold enrichment (6-mer frequency, TF over GST control); with ELF1 it was 1.28 fold enrichment (6-mer frequency, TF over GST control); with EHF, 1.19 fold enrichment (6-mer frequency, TF over GST control). Besides, the binding signal with SPI1 was 1.16 fold enrichment (6-mer frequency, TF over GST control); in the experiment with SPIB, 1.33 fold enrichment (6-mer frequency, TF over GST control); with ELK3 it was 1.24 fold enrichment (6-mer frequency, TF over GST control).
As to AAGGAT, the binding signal with FLI1 was 1.14 fold enrichment (6-mer frequency, TF over GST control); with ELK1, 1.19 fold enrichment (6-mer frequency, TF over GST control); in the experiment with GABPA, 1.12 fold enrichment (6-mer frequency, TF over GST control); with ERG, 1.17 fold enrichment (6-mer frequency, TF over GST control); with ELF1, 1.22 fold enrichment (6-mer frequency, TF over GST control); with EHF, 1.25 fold enrichment (6-mer frequency, TF over GST control). For the same sequence, the binding signal with SPI1 was 1.12 fold enrichment (6-mer frequency, TF over GST control); with SPIB, 1.19 fold enrichment (6-mer frequency, TF over GST control); with ELK3, 1.13 fold enrichment (6-mer frequency, TF over GST control).
